Experimental data published in PubChem BioAssay (NCATS).
Results filed as inconclusive are left out. The source made the active and inactive calls. The call rests on the fitted dose curve; in most records, active means well fitted inhibition curve with a large enough effect; inconclusive means small, poorly fitted or top-dose-only effect; inactive means flat fitted curve, though single readings scatter.

Assays:
[1] = molecular target: Luciferin 4-monooxygenase (Photinus pyralis) (UniProt P08659); experiment: Biochemical firefly luciferase enzyme assay for NPC (AID 624030); further: nearly all actives have a fitted effect of over 70% in size
Outline: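 Direct inhibition of firefly luciferase enzyme (10 nM final, 50 mM Tris Acetate) assessed by luminescence within 5 minutes. Percent activity scaled between DMSO and PTC124 positive control, with concentration-effect curves classified by fit quality and response.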

[2] = test system: 3D7; experiment: qHTS profiling for inhibitors of Plasmodium falciparum proliferation (AID 504749); further: nearly all actives have a fitted effect of over 60% in size; conditions: P. falciparum in erythrocytes, SYBR Green DNA, 72 h; series mostly up to 12.8 µM
Outline: (§1)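 SYBR Green fluorescence of parasite DNA, read after lysis and overnight dark incubation, measured growth over 72 h in erythrocyte culture at 0.3% parasitemia and 2.5% hematocrit. Data normalised to DMSO and 0.29 uM artemisinin, with plate-drift correction.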

[3] = test system: C2A; experiment: as above; conditions: P. falciparum in erythrocytes, SYBR Green DNA, 72 h; series mostly up to 12.8 µM
Outline: as §1

[4] = test system: CP185; experiment: as above; conditions: P. falciparum in erythrocytes, SYBR Green DNA, 72 h; series mostly up to 12.8 µM
Outline: as §1

[5] = test system: CP191; experiment: as above; conditions: P. falciparum in erythrocytes, SYBR Green DNA, 72 h; series mostly up to 12.8 µM
Outline: as §1

[6] = test system: CP194; experiment: as above; conditions: P. falciparum in erythrocytes, SYBR Green DNA, 72 h; series mostly up to 12.8 µM
Outline: as §1

[7] = test system: CP211; experiment: as above; conditions: P. falciparum in erythrocytes, SYBR Green DNA, 72 h; series mostly up to 12.8 µM
Outline: as §1

[8] = test system: CP238; experiment: as above; conditions: P. falciparum in erythrocytes, SYBR Green DNA, 72 h; series mostly up to 12.8 µM
Outline: as §1

[9] = test system: CP265; experiment: as above; conditions: P. falciparum in erythrocytes, SYBR Green DNA, 72 h; series mostly up to 12.8 µM
Outline: as §1

[10] = test system: CP268; experiment: as above; conditions: P. falciparum in erythrocytes, SYBR Green DNA, 72 h; series mostly up to 12.8 µM
Outline: as §1

[11] = test system: CP291; experiment: as above; conditions: P. falciparum in erythrocytes, SYBR Green DNA, 72 h; series mostly up to 12.8 µM
Outline: as §1

[12] = test system: CP297; experiment: as above; conditions: P. falciparum in erythrocytes, SYBR Green DNA, 72 h; series mostly up to 12.8 µM
Outline: as §1

[13] = test system: DIV30; experiment: as above; conditions: P. falciparum in erythrocytes, SYBR Green DNA, 72 h; series mostly up to 12.8 µM
Outline: as §1

[14] = test system: Dd2; experiment: as above; conditions: P. falciparum in erythrocytes, SYBR Green DNA, 72 h; series mostly up to 12.8 µM
Outline: as §1

[15] = test system: ECU; experiment: as above; conditions: P. falciparum in erythrocytes, SYBR Green DNA, 72 h; series mostly up to 12.8 µM
Outline: as §1

[16] = test system: HB3; experiment: as above; conditions: P. falciparum in erythrocytes, SYBR Green DNA, 72 h; series mostly up to 12.8 µM
Outline: as §1

[17] = test system: PC15; experiment: as above; conditions: P. falciparum in erythrocytes, SYBR Green DNA, 72 h; series mostly up to 12.8 µM
Outline: as §1

[18] = test system: PC26; experiment: as above; conditions: P. falciparum in erythrocytes, SYBR Green DNA, 72 h; series mostly up to 12.8 µM
Outline: as §1

[19] = test system: TAB113; experiment: as above; conditions: P. falciparum in erythrocytes, SYBR Green DNA, 72 h; series mostly up to 12.8 µM
Outline: as §1

[20] = test system: CP266; experiment: as above; conditions: P. falciparum in erythrocytes, SYBR Green DNA, 72 h; series mostly up to 12.8 µM
Outline: as §1

Measured: Potency
Potency means the concentration at half of the fitted maximal effect.

Luciferin 4-monooxygenase (Photinus pyralis), sequence (P08659 whole entry, looked up): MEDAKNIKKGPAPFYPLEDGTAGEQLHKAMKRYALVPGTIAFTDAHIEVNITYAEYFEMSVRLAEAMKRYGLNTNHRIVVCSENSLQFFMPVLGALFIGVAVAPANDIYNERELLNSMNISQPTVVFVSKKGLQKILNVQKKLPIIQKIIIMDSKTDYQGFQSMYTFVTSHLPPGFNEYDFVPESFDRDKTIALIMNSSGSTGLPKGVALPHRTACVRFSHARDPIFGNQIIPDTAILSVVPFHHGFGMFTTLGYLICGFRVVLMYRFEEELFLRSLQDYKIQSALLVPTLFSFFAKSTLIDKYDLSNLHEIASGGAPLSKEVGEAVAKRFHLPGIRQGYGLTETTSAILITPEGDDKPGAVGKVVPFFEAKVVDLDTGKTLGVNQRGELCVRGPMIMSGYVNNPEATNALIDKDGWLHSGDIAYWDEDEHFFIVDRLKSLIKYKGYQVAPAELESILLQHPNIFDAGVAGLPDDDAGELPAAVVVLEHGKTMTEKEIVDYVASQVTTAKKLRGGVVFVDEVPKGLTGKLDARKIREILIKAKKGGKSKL

COc1cc(N[C@@H](C)CCCN)c2ncccc2c1
active: [2] 1780 nM | [3] 2820 nM | [4] 2000 nM | [5] 1000 nM | [6] 3610 nM | [7] 2280 nM | [8] 2240 nM | [9] 2000 nM | [10] 1610 nM | [11] 1810 nM | [12] 3610 nM | [13] 2030 nM | [14] 1410 nM | [15] 1000 nM | [16] 2240 nM | [17] 1000 nM | [18] 2280 nM | [19] 1410 nM
inactive: [1]

COc1ccc2c(c1)N(C[C@@H](C)CN(C)C)c1ccccc1S2
not listed: [13] | [18] | [20]
inactive: all other assays above

CC1(C)[C@@H](OC(=O)CCC(=O)O)CC[C@@]2(C)[C@H]1CC[C@@]1(C)[C@H]2C(=O)C=C2[C@H]3C[C@](C)(C(=O)O)CC[C@]3(C)CC[C@@]21C
not listed: [1]
inactive: all other assays above

CCC(=O)O[C@@H]1[C@H](C)O[C@H](O[C@H]2[C@@H](N(C)C)[C@H](O)[C@@H](O[C@@H]3[C@@H](CC=O)C[C@@H](C)[C@@H](O)/C=C\C=C/C[C@@H](C)OC(=O)C[C@@H](OC(=O)CC)[C@H]3OC)O[C@H]2C)C[C@]1(C)O
active: [14] 3160 nM
inactive: [2] | [3] | [5] | [13] | [15] | [16] | [17] | [18] | [19]

CCC(C)(C)C(=O)O[C@@H]1C[C@H](C)C=C2C=C[C@H](C)[C@@H](CC[C@H]3C[C@@H](O)CC(=O)O3)[C@H]21
not listed: [14] | [16] | [19]
inactive: all other assays above

COC1OC(CO)C(OC2OC(C(=O)O)C(OC3OC(COS(=O)(=O)O)C(OC4OC(C(=O)O)C(OC5OC(CO)C(OC6OC(C(=O)O)C(OC7OC(COS(=O)(=O)O)C(OC8OC(C(=O)O)=C[C@H](O)C8OS(=O)(=O)O)C(O)C7NC(C)=O)[C@@H](O)C6O)C(O)C5NC(C)=O)[C@@H](O)C4O)C(O)C3NC(C)=O)[C@@H](O)C2O)C(O)C1NC(C)=O (stereo not given in full)
active: [5] 11200 nM | [19] 14100 nM
inactive: [1] | [6] | [7] | [20] | [10] | [11] | [12]

CCCCCCCCCc1ccc(OCCOCCOCCOCCOCCOCCOCCOCCOCCO)cc1
inactive: [1] | [3] | [4] | [8] | [9] | [20] | [10] | [11] | [13] | [17] | [19]

COc1ccc(CC(N)C(=O)NC2C(CO)OC(n3cnc4c(N(C)C)ncnc43)C2O)cc1 (stereo not given)
active: [2] 1000 nM | [3] 891 nM | [4] 631 nM | [5] 891 nM | [6] 1070 nM | [7] 478 nM | [8] 794 nM | [9] 891 nM | [20] 1200 nM | [10] 1510 nM | [11] 1070 nM | [12] 1200 nM | [13] 849 nM | [14] 355 nM | [15] 891 nM | [16] 1000 nM | [17] 1260 nM | [18] 849 nM | [19] 1000 nM
inactive: [1]

N[C@@H]1C(O)OC(CO)C(O)C1O (stereo not given in full)
inactive: all assays above

COC1CC(O[C@H]2/C(C)=C/CC3CC(C[C@]4(CCC(C)C(C5CCCCC5)O4)O3)OC(=O)[C@H]3C=C(C)/C(=N/O)C4OC/C(=C\C=C\[C@@H]2C)[C@@]43O)OC(C)C1O (stereo not given in full)
active: [5] 10000 nM
inactive: [1] | [6] | [7] | [20] | [10] | [11] | [14] | [17] | [18]

CC1C2CCC3C4CC=C5CC(N(C)C)CC[C@@]5(C)C4CC[C@@]32CN1C (stereo not given in full)
inactive: all assays above

CC(=O)O[C@@]1(C(C)=O)CCC2C3CC(C)C4=CC(=O)CC[C@@]4(C)C3CC[C@]21C (stereo not given in full)
inactive: [1] | [2] | [6] | [7] | [8] | [20] | [10] | [11] | [12] | [13] | [18]

C=Cc1c(C)/c2[n-]/c1=C\c1[n-]c(c(CC)c1C)/C=c1\[n-]c3c(c1C)C(=O)C(C(=O)[O-])C=3c1[n-]c(c(C)c1CCC(=O)[O-])\C=2.[Cu].[Na+].[Na+] (stereo not given)
active: [1] 32200 nM
inactive: [2] | [3] | [4] | [7] | [9] | [20] | [10] | [11] | [13]

COc1ccc2cc1Oc1ccc(cc1)CC1c3c(cc4c(c3Oc3cc5c(cc3OC)CCN(C)C5C2)OCO4)CCN1C (stereo not given)
inactive: [1]
active: [2] 11200 nM | [3] 11200 nM | [4] 7940 nM | [5] 5010 nM | [6] 13500 nM | [7] 12000 nM | [8] 7080 nM | [9] 8910 nM | [10] 13500 nM | [11] 12000 nM | [12] 10700 nM | [14] 2240 nM | [15] 8910 nM | [16] 7080 nM | [18] 12000 nM | [19] 7080 nM
